Experimental data as given in PubChem BioAssay.
Where “and” joins values, the source holds several entries; their conditions need not be identical. Equal values may be shown once. Calls of active or inactive are those of the source.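 How the source made its calls, unless noted: active means normalized viability below 100% at a tested concentration; inactive means the rest.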

Key:
[1] = stimulators of nuclear beta-catenin in C2C12, primary screen, imaging, WNT3A-conditioned medium, mouse C2C12, NPC library (AID 1117326; in the data active means nuclear beta-catenin stimulation mostly above about 4.2%, no sharp cut-off; inactive means mostly below about 10%); conditions: stronger effect = higher value
[2] = stimulators of insulin release from INS-1E, primary screen, cell-based, 5 mM glucose, NPC library (AID 1117329;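 active means compound raises insulin release from rat beta cells at 5 mM glucose, no numeric limit stated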); conditions: rat INS-1E insulin secretion, at 10 µM, stronger effect = higher value
[3] = growth inhibition of GSK3B-pretreated HCT116 cells – cell-based, CellTiter-Glo, 0.2 to 20 µM (AID 1117336;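 active means compounds lowering colon cancer cell viability after pretreatment blocking the GSK3B kinase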); conditions: HCT116 viability after GSK3B inhibitor, at 20 µM, stronger effect = higher value
[4] = inhibition of endothelial tube formation, primary screen, imaging, VEGF stimulated, CD31 staining, tube area, NPC library (AID 1117340;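 active means compound that reduces growth-factor-driven endothelial tube area in a mixed cell culture, no cutoff stated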); conditions: VEGF-stimulated ADSC/ECFC co-culture, at 10 µM, stronger effect = higher value
[5] = glucagon-like peptide 1 release enhancers, primary assay, NCI-H716 cell line, NPC library (AID 1117341;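 active means compound raises GLP1 secretion from the human gut endocrine cells, with no numeric limit stated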); conditions: NCI-H716 cells, at 10 µM, stronger effect = higher value
[6] = HCT116 colon cancer cell growth inhibition, primary screen, CellTiter-Glo luminescence, NPC library (AID 1117342;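 active means compounds that lower survival of HCT116 colon cancer cells in the luminescence readout, no numeric limit stated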); conditions: at 20 µM (top of the series)
[7] = CellTiter-Glo luminescent readout of SW480 viability loss, NPC library primary (AID 1117343;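 active means compounds that lower viability of the colon cancer cells in the luminescence readout, with no numeric limit stated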); conditions: CellTiter-Glo luminescence; at 20 µM (top of the series) unless noted
[8] = decreased DLD-1 cellular survival, CellTiter-Glo luminescent readout, NPC compound collection, primary HTS (AID 1117346;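 active means compounds that lower survival of DLD-1 colon cancer cells in the luminescence readout, no cutoff given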); conditions: DLD-1 viability, CellTiter-Glo luminescence; at 20 µM (top of the series)
[9] = differential killing of epithelial or mesenchymal cells, primary screen, imaging, PC-3E GFP, TEM4-18 mCherry, co-culture (AID 1345086;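 active means compounds killing one labelled cell type while sparing the other, by normalised counts and ratio limits, not self-fluorescent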;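 on all read-outs here: cells exposed to compound for 72 h before imaging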;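 on red/green cell ratio (normalised): normalised mesenchymal count divided by normalised epithelial count so high means epithelial killing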); conditions: imaging cell counts, at 1 µM; for red/green cell ratio (normalised): actives lie on both sides, counts scaled to control wells, 1 = unselective
[10] = sensitizers of A549 cells to miR-34 induction, primary screen, imaging, A549 dox-inducible miR-34, nuclei and caspase counts (AID 1347080;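 active means compounds whose cell count with miR-34 switched on is under 0.7 times the count with it off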); conditions: A549 miR-34 inducible, Hoechst nuclei count, 48 h
[11] = survival rescue of mitochondrial mutant cells in low glucose, primary screen, MELAS cybrids, Rieske KO mouse fibroblasts, CellTiter-Glo (AID 1508586;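 active means mean z-score across replicates of 1.96 or higher in either the MELAS or the Rieske mutant cell line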;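 further: z relative to plate mean and SD of compound and empty wells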)
[12] = ovarian cancer cell viability with rucaparib, profiling panel, oncology-focused library, rucaparib conditional (AID 1508598); conditions: patient-derived ovarian cancer cells, CellTiter-Glo viability, 144 h, stronger effect = lower value
[13] = target: NAD(+) hydrolase SARM1 (Homo sapiens) (UniProt Q6SZW1); test: SARM1 TIR NADase inhibitors, cell lysate, NAD-Glo luminescence (AID 1508614;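 active means compound whose remaining NAD level is above about 45 nM, limit read from the data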); conditions: SAM-TIR HEK293T lysate NADase, at 1 µM, stronger effect = higher value
Chain of NAD(+) hydrolase SARM1 (Homo sapiens) (Q6SZW1 whole entry, looked up): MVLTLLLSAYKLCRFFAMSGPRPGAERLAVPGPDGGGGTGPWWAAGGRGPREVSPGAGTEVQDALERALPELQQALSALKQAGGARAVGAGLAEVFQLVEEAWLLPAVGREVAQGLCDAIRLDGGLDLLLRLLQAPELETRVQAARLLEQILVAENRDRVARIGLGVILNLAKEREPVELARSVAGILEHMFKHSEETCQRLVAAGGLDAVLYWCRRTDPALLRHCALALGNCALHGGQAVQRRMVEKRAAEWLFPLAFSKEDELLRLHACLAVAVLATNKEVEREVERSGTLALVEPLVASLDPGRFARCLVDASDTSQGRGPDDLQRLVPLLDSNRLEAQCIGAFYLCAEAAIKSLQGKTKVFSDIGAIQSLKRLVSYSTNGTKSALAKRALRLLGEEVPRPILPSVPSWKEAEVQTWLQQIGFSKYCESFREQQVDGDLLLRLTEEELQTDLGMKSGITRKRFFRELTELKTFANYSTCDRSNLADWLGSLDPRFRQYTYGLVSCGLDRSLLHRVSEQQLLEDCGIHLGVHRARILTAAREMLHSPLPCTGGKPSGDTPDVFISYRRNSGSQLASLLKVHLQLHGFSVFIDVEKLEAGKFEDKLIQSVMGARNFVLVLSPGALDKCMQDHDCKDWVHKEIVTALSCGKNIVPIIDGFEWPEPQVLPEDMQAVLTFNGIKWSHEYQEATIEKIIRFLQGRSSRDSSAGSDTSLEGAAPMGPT

[14] = liver-stage malaria parasite growth inhibition, primary screen, cell-based, HepG2, luciferase luminescence, HepG2 viability (AID 624349; in the data active means parasite load remaining mostly below about 12%, no sharp cut-off; inactive means mostly above about 10%;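 further: 100% = mean of DMSO negative control wells on the same plate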); conditions: P. berghei liver stage in HepG2, luciferase luminescence, concentration not given here; parasite load remaining: stronger effect = lower value; viability: measured here: HepG2 viability without parasites
[15] = measured here: epithelial PC-3E GFP cell survival
[16] = measured here: mesenchymal TEM4-18 mCherry cell survival
[17] = stronger effect = lower value, cell number ratio, induced over uninduced
[18] = measured here: relative caspase fold change +Dox/-Dox
[19] = measured here: total cells with miR-34 induction, stronger effect = lower value
[20] = measured here: total cells without miR-34 induction
[21] = MELAS cybrid survival, CellTiter-Glo 48 h, stronger effect = higher value
[22] = Rieske KO mouse fibroblast survival, CellTiter-Glo 72 h

Cc1nc(Nc2ncc(C(=O)Nc3c(C)cccc3Cl)s2)cc(N2CCN(CCO)CC2)n1
470 and 582: cell count [10, 19]
0.38: normalised cell number [9, 15]
0.58: normalised cell number [9, 16]
524 and 647: cell count [10, 20]
-1.77: z-score [11, 22]
inactive: insulin secretion stimulation [2] -0.7% | viability decrease [3] -182% | GLP1 secretion stimulation [5] 2.2% | red/green cell ratio (normalised) [9] 1.54 | fold change [10, 17] 0.896 and 0.9 | viability ([12]; at 0.000305 µM, OCI-C5x cells, with rucaparib 10 µM, 100% = cells with rucaparib alone) 102% | viability ([12]; at 0.000305 µM, OCI-C5x cells, without rucaparib) 117% | viability ([12]; at 0.000305 µM, OCI-P5x cells, with rucaparib 20 µM, 100% = cells with rucaparib alone) 103% | viability ([12]; at 0.00122 µM, OCI-C5x cells, without rucaparib) 114% | viability ([12]; at 0.00488 µM, OCI-C5x cells, with rucaparib 10 µM, 100% = cells with rucaparib alone) 107% | viability ([12]; at 0.00488 µM, OCI-C5x cells, without rucaparib) 108% | remaining NAD [13] 10 nM
active: nuclear beta-catenin stimulation ([1]; at 10 µM) 69.4% | tube area decrease [4] 62.2% | inhibition of viability [6] 69.7% | viability decrease (inhibition) [7] 87.2% | viability decrease (inhibition) [8] 100% | z-score [11, 21] 4.95 | viability ([12]; at 0.000305 µM, OCI-P5x cells, without rucaparib) 98.9% | viability ([12]; at 0.00122 µM, OCI-C5x cells, with rucaparib 10 µM, 100% = cells with rucaparib alone) 99.9% | viability ([12]; at 0.00122 µM, OCI-P5x cells, with rucaparib 20 µM, 100% = cells with rucaparib alone) 54.8% | viability ([12]; at 0.00122 µM, OCI-P5x cells, without rucaparib) 97.2% | viability ([12]; at 0.00488 µM, OCI-P5x cells, with rucaparib 20 µM, 100% = cells with rucaparib alone) 52.6% | viability ([12]; at 0.00488 µM, OCI-P5x cells, without rucaparib) 81.3% | viability ([12]; at 0.0195 µM, OCI-C5x cells, with rucaparib 10 µM, 100% = cells with rucaparib alone) 77.4% | viability ([12]; at 0.0195 µM, OCI-C5x cells, without rucaparib) 87.9% | viability ([12]; at 0.0195 µM, OCI-P5x cells, with rucaparib 20 µM, 100% = cells with rucaparib alone) 27.3% | viability ([12]; at 0.0195 µM, OCI-P5x cells, without rucaparib) 53.6% | viability ([12]; at 0.0781 µM, OCI-C5x cells, with rucaparib 10 µM, 100% = cells with rucaparib alone) 68.4% | viability ([12]; at 0.0781 µM, OCI-C5x cells, without rucaparib) 72.4% | viability ([12]; at 0.0781 µM, OCI-P5x cells, with rucaparib 20 µM, 100% = cells with rucaparib alone) 17% | viability ([12]; at 0.0781 µM, OCI-P5x cells, without rucaparib) 31.8% | viability ([12]; at 0.313 µM, OCI-C5x cells, with rucaparib 10 µM, 100% = cells with rucaparib alone) 69.2% | viability ([12]; at 0.313 µM, OCI-C5x cells, without rucaparib) 71.6% | viability ([12]; at 0.313 µM, OCI-P5x cells, with rucaparib 20 µM, 100% = cells with rucaparib alone) 17% | viability ([12]; at 0.313 µM, OCI-P5x cells, without rucaparib) 28.4% | viability ([12]; at 1.25 µM, OCI-C5x cells, with rucaparib 10 µM, 100% = cells with rucaparib alone) 66.7% | viability ([12]; at 1.25 µM, OCI-C5x cells, without rucaparib) 71.4% | viability ([12]; at 1.25 µM, OCI-P5x cells, with rucaparib 20 µM, 100% = cells with rucaparib alone) 16.6% | viability ([12]; at 1.25 µM, OCI-P5x cells, without rucaparib) 24.3% | viability ([12]; at 5 µM, OCI-C5x cells, with rucaparib 10 µM, 100% = cells with rucaparib alone) 44.6% | viability ([12]; at 5 µM, OCI-C5x cells, without rucaparib) 51.1% | viability ([12]; at 5 µM, OCI-P5x cells, with rucaparib 20 µM, 100% = cells with rucaparib alone) 2.14% | viability ([12]; at 5 µM, OCI-P5x cells, without rucaparib) 10.5%
0.654 and 0.731: fold change [10, 18]
65.2%: nuclear beta-catenin stimulation ([1]; stimulation, at 2 µM)

CCN(C)C(=O)Oc1cccc([C@H](C)N(C)C)c1
11400: cell count [10, 20]
0.4%: nuclear beta-catenin stimulation ([1]; stimulation, at 2 µM)
inactive: parasite load remaining [14] 32.3% | nuclear beta-catenin stimulation ([1]; at 10 µM) -0.2% | insulin secretion stimulation [2] 6.4% | viability decrease [3] 5.7% | tube area decrease [4] -0.5% | GLP1 secretion stimulation [5] 2.5% | inhibition of viability [6] 25.9% | viability decrease (inhibition) [7] 17.2% | viability decrease (inhibition) [8] 0.2% | red/green cell ratio (normalised) [9] 1.13 | fold change [10, 17] 0.884 | z-score [11, 21] -0.629 and -0.546
1.4: normalised cell number [9, 16]
99%: viability [14]
10100: cell count [10, 19]
-0.737 and -0.15: z-score [11, 22]
1.13: fold change [10, 18]
1.24: normalised cell number [9, 15]

Cn1c(=O)c2c(ncn2CC2OCCO2)n(C)c1=O
1.1%: nuclear beta-catenin stimulation ([1]; stimulation, at 2 µM)
9320 and 10900: cell count [10, 20]
-0.174 and -0.641 and -0.268: z-score [11, 22]
inactive: parasite load remaining [14] 22.8% | nuclear beta-catenin stimulation ([1]; at 10 µM) 2.7% | insulin secretion stimulation [2] -2.4% | viability decrease [3] -0.95% | tube area decrease [4] -3.4% | GLP1 secretion stimulation [5] -1.2% | inhibition of viability [6] 16.1% | viability decrease (inhibition) [7] 46.8% | viability decrease (inhibition) [8] 11.7% | red/green cell ratio (normalised) [9] 0.85 | fold change [10, 17] 0.901 and 0.895 | z-score [11, 21] -0.299 and -0.511 and 0.326 | remaining NAD [13] 10 nM
1.16: normalised cell number [9, 15]
8400 and 9760: cell count [10, 19]
0.98: normalised cell number [9, 16]
112%: viability [14]
0.475 and 1.33: fold change [10, 18]
